Several values for one entry are separate records, joined by “and”; a condition that tells them apart may be missing. Equal values may be shown once. In all, about 5,500 compounds went through this assay and about 2,000 (36%) were called active. About 18% were inconclusive and are not listed. Rule as the data show it: active = normalized growth mostly below about 0.91 (no sharp cut-off); inconclusive = no clear call, values can overlap the other calls; inactive = mostly above about 0.92. Some of the results follow.
Test: chemical genetic growth profiling, strain panel (AID 1159580);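 also: tested at 20 µM; growth read once vehicle control cultures reached saturation at 30 °C; 1 = growth at the plate median or of vehicle wells; lower values mean less growth of the strain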
Conditions: S. cerevisiae deletion strains, growth OD

Measured: normalized growth

C#C[C@]1(O)CCC2C3CCC4=Cc5oncc5C[C@]4(C)C3CC[C@@]21C (stereo partly specified)
0.825 (active) and 0.957 (inactive): locus YHR030C, strain SLT2, stronger effect = lower value
0.729 (active) and 0.973 (inactive): locus YJL095W, strain BCK1, stronger effect = lower value
active: locus YBR229C, strain ROT2, stronger effect = lower value 0.898 | locus YDL074C, strain BRE1, stronger effect = lower value 0.725 | locus YDR101C, strain arx1, stronger effect = lower value 0.887 | locus YDR159W, strain sac3, stronger effect = lower value 0.839 | locus YDR318W, strain mcm21, stronger effect = lower value 0.891 | locus YDR392W, strain spt3, stronger effect = lower value 0.542 | locus YDR502C, strain sam2, stronger effect = lower value 0.887 | locus YER155C, strain BEM2 (second series), stronger effect = lower value 0.828 | locus YER155C, strain BEM2, stronger effect = lower value 0.903 | locus YGL086W, strain mad1, stronger effect = lower value 0.85 | locus YHR079C, strain IRE1 (second series), stronger effect = lower value 0.924 | locus YHR129C, strain ARP1, stronger effect = lower value 0.889 | locus YHR200W, strain rpn10, stronger effect = lower value 0.912 | locus YIL066C, strain RNR3, stronger effect = lower value 0.785 | locus YIL125W, strain kgd1, stronger effect = lower value 0.917 | locus YIR030C, strain dcg1, stronger effect = lower value 0.927 | locus YJL129C, strain trk1, stronger effect = lower value 0.83 | locus YJL166W, strain qcr8, stronger effect = lower value 0.899
inactive: locus YAL021C, strain ccr4, stronger effect = lower value 1.05 | locus YAL026C, strain drs2, stronger effect = lower value 0.977 | locus YAL030W, strain snc1, stronger effect = lower value 0.94 | locus YBL061C, strain skt5, stronger effect = lower value 0.941 | locus YBR009C, strain hhf1, stronger effect = lower value 0.918 | locus YBR021W, strain FUR4, stronger effect = lower value 1.01 | locus YBR023C, strain chs3, stronger effect = lower value 0.958 | locus YBR171W, strain sec66, stronger effect = lower value 0.937 | locus YBR231C, strain swc5, stronger effect = lower value 0.966 | locus YBR279W, strain paf1, stronger effect = lower value 0.969 | locus YCL011C, strain gbp2, stronger effect = lower value 0.97 | locus YCL016C, strain dcc1, stronger effect = lower value 0.996 | locus YCL029C, strain bik1, stronger effect = lower value 0.919 | locus YCL061C, strain MRC1, stronger effect = lower value 0.943 | locus YCL069W, strain vba3, stronger effect = lower value 0.956 | locus YCR088W, strain abp1, stronger effect = lower value 0.943 | locus YDL005C, strain med2, stronger effect = lower value 0.954 | locus YDL035C, strain GPR1, stronger effect = lower value 0.94 | locus YDL040C, strain nat1, stronger effect = lower value 0.958 | locus YDL101C, strain DUN1, stronger effect = lower value 0.906 | locus YDL185W, strain tfp1, stronger effect = lower value 0.932 | locus YDL192W, strain arf1, stronger effect = lower value 0.933 | locus YDR001C, strain nth1, stronger effect = lower value 0.961 | locus YDR069C, strain doa4, stronger effect = lower value 0.96 | locus YDR137W, strain rgp1, stronger effect = lower value 0.859 | locus YDR150W, strain NUM1, stronger effect = lower value 0.929 | locus YDR162C, strain NBP2, stronger effect = lower value 0.866 | locus YDR195W, strain ref2 0.978 | locus YDR297W, strain sur2, stronger effect = lower value 0.937 | locus YDR334W, strain swr1, stronger effect = lower value 0.965 | locus YDR335W, strain msn5, stronger effect = lower value 0.95 | locus YDR388W, stronger effect = lower value 0.957 | locus YEL003W, strain gim4, stronger effect = lower value 0.932 | locus YEL037C, strain rad23, stronger effect = lower value 0.971 | locus YEL061C, strain CIN8 (second series), stronger effect = lower value 0.958 | locus YEL061C, strain CIN8, stronger effect = lower value 0.93 | locus YER015W, strain faa2, stronger effect = lower value 0.961 | locus YER016W, strain bim1, stronger effect = lower value 0.969 | locus YER110C, stronger effect = lower value 0.933 | locus YER111C, strain swi4, stronger effect = lower value 0.978 | locus YER167W, strain BCK2, stronger effect = lower value 0.939 | locus YFR010W, strain ubp6, stronger effect = lower value 0.927 | locus YGL078C, strain dbp3, stronger effect = lower value 0.962 | locus YGL167C, strain pmr1, stronger effect = lower value 0.942 | locus YGL173C, strain kem1, stronger effect = lower value 0.929 | locus YGL227W, strain vid30, stronger effect = lower value 0.958 | locus YGL240W, strain doc1, stronger effect = lower value 0.94 | locus YGL248W, strain PDE1, stronger effect = lower value 0.892 | locus YGL253W, strain hxk2, stronger effect = lower value 0.946 | locus YGR135W, strain pre9, stronger effect = lower value 0.999 | locus YGR252W, strain gcn5, stronger effect = lower value 0.99 | locus YHR013C, strain ard1, stronger effect = lower value 1.01 | locus YHR027C, strain rpn1, stronger effect = lower value 0.979 | locus YHR079C, strain IRE1, stronger effect = lower value 0.964 | locus YHR094C, strain hxt1, stronger effect = lower value 0.939 | locus YHR142W, strain chs7, stronger effect = lower value 0.888 | locus YIL073C, strain SPO22, stronger effect = lower value 0.871 | locus YJL092W, strain hpr5, stronger effect = lower value 0.934 | locus YJL095W, strain BCK1 (second series), stronger effect = lower value 0.976 | locus YJL115W, strain asf1, stronger effect = lower value 0.952 | locus YJL134W, strain LCB3, stronger effect = lower value 0.944 | locus YJL154C, strain vps35, stronger effect = lower value 0.961 | locus YJL164C, strain tpk1, stronger effect = lower value 0.973 | locus YJL168C, strain set2, stronger effect = lower value 0.941 | locus YJL187C, strain SWE1 (second series), stronger effect = lower value 0.904 | locus YJR043C, strain POL32, stronger effect = lower value 0.93
